Tests used:
[1] = target: Ribosomal protein S6 kinase alpha-6 (Homo sapiens) (UniProt Q9UK32); conditions: at 1 µM;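 also: each value is a mean inhibition of RSK4 from a GSK PKIS panel screen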
[2] = target: T1, Serine/threonine-protein kinase Sgk1 (Homo sapiens) (UniProt O00141); conditions: at 0.1 µM
T1 sequence (whole entry): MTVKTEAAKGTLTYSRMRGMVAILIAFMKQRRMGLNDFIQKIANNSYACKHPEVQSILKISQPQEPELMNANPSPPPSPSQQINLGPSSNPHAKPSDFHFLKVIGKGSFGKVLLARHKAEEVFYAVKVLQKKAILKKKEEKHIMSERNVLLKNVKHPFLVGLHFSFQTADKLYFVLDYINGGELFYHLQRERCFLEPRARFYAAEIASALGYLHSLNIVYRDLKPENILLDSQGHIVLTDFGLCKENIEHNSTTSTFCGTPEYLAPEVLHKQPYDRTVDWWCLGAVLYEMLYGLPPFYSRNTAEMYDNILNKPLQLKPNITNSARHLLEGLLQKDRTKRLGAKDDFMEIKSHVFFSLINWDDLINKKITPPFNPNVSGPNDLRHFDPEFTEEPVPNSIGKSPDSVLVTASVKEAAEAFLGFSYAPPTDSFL

[3] = target: T1, Serine/threonine-protein kinase Sgk1 (Homo sapiens); conditions: at 1 µM
[4] = target: T2, Serine/threonine-protein kinase Sgk2 (Homo sapiens) (UniProt Q9HBY8); conditions: at 0.1 µM
T2 sequence (whole entry): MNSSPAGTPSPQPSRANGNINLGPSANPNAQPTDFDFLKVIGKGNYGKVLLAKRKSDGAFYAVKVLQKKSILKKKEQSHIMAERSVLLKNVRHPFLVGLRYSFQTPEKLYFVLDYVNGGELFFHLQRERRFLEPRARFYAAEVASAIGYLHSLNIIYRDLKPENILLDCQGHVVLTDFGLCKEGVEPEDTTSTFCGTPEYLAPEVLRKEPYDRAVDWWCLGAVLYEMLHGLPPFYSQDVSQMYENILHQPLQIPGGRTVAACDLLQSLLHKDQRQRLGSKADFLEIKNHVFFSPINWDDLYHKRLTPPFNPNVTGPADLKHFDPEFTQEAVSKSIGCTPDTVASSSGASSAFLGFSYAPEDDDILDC

[5] = target: T2, Serine/threonine-protein kinase Sgk2 (Homo sapiens); conditions: at 1 µM
[6] = target: T3, Serine/threonine-protein kinase Sgk3 (Homo sapiens) (UniProt Q96BR1); conditions: at 0.1 µM
T3 sequence (whole entry): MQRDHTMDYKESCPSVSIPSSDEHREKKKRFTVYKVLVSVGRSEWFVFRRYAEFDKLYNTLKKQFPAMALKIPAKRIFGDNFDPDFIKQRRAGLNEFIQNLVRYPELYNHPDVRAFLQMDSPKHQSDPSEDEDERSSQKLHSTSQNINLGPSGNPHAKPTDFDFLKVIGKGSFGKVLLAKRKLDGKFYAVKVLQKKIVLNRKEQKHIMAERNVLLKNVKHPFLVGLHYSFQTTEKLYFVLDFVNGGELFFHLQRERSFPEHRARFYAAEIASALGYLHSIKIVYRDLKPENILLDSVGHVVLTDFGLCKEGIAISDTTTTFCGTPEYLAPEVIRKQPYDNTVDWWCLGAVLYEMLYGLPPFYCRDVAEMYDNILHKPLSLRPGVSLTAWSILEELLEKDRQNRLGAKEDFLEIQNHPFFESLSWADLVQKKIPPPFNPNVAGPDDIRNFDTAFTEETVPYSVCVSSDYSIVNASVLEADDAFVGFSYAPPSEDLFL

[7] = target: T3, Serine/threonine-protein kinase Sgk3 (Homo sapiens); conditions: at 1 µM
[8] = target: 5'-AMP-activated protein kinase catalytic subunit alpha-1 (Homo sapiens) (UniProt Q13131); conditions: at 0.1 µM
[9] = target: 5'-AMP-activated protein kinase catalytic subunit alpha-1 (Homo sapiens) (UniProt Q13131); conditions: at 1 µM
[10] = target: 5'-AMP-activated protein kinase catalytic subunit alpha-2 (Homo sapiens) (UniProt P54646); conditions: at 0.1 µM
[11] = target: 5'-AMP-activated protein kinase catalytic subunit alpha-2 (Homo sapiens) (UniProt P54646); conditions: at 1 µM
[12] = target: T4, NUAK family SNF1-like kinase 1 (Homo sapiens) (UniProt O60285); conditions: at 0.1 µM
T4 sequence (whole entry): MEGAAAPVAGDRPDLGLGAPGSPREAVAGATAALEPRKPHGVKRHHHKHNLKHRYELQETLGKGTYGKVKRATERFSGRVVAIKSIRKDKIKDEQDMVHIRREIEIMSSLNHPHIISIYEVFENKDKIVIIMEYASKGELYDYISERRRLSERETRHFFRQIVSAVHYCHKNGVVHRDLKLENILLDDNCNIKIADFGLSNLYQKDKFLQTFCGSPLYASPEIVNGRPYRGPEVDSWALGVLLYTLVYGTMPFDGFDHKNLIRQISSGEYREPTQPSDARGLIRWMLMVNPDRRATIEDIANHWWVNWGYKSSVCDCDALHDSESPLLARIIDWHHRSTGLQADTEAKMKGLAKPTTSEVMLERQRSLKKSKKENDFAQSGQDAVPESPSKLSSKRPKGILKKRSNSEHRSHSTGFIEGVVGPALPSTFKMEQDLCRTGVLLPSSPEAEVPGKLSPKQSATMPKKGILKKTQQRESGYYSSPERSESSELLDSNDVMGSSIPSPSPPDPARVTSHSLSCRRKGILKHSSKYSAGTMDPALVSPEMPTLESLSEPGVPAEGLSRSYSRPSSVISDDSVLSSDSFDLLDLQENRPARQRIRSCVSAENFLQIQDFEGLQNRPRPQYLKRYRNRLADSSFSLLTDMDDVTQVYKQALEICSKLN

[13] = target: T4, NUAK family SNF1-like kinase 1 (Homo sapiens); conditions: at 1 µM
[14] = target: T5, Serine/threonine-protein kinase BRSK1 (Homo sapiens) (UniProt Q8TDC3); conditions: at 0.1 µM
T5 sequence (whole entry): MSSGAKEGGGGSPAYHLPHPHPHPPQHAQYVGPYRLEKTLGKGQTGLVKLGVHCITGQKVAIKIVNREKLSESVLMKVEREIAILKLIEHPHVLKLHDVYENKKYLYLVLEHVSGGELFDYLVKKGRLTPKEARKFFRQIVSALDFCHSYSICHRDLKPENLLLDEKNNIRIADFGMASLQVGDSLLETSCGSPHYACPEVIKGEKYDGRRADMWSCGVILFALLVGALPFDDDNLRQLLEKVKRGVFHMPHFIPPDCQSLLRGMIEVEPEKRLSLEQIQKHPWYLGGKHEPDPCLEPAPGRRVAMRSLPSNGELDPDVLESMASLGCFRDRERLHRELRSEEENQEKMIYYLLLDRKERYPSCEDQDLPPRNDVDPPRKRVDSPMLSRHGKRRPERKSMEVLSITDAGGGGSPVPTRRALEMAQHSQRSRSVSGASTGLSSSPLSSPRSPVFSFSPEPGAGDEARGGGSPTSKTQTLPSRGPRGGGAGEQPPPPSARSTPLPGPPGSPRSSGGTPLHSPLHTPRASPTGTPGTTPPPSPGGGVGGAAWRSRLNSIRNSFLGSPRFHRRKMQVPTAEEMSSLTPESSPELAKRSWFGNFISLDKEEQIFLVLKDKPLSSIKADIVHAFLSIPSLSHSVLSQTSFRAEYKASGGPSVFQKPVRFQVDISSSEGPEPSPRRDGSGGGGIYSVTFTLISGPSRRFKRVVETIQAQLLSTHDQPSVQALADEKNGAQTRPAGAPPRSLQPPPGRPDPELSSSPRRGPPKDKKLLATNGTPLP

[15] = target: T5, Serine/threonine-protein kinase BRSK1 (Homo sapiens); conditions: at 1 µM
[16] = target: T6, Serine/threonine-protein kinase BRSK2 (Homo sapiens) (UniProt Q8IWQ3); conditions: at 0.1 µM
T6 sequence (whole entry): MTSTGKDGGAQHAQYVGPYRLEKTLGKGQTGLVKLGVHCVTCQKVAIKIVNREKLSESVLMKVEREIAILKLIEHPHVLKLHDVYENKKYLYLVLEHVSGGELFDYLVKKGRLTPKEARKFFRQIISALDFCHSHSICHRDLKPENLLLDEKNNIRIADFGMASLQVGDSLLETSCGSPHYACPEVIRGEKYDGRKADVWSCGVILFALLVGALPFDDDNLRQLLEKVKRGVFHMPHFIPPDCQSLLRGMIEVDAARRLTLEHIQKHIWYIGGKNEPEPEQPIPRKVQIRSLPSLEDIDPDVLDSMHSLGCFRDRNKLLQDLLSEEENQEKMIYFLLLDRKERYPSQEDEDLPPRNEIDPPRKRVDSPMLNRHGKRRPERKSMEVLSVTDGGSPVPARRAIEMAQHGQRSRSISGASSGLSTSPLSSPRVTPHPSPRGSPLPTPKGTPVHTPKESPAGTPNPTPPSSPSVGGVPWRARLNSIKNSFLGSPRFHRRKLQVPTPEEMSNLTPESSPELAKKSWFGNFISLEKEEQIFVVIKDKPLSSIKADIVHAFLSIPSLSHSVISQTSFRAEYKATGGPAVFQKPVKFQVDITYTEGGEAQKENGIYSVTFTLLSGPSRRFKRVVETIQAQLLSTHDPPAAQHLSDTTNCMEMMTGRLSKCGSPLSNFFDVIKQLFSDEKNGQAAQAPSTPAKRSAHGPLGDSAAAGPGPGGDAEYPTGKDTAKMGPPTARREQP

[17] = target: T6, Serine/threonine-protein kinase BRSK2 (Homo sapiens); conditions: at 1 µM
[18] = target: Calcium/calmodulin-dependent protein kinase type 1D (Homo sapiens) (UniProt Q8IU85); conditions: at 0.1 µM
[19] = target: Calcium/calmodulin-dependent protein kinase type 1D (Homo sapiens) (UniProt Q8IU85); conditions: at 1 µM
[20] = target: Calcium/calmodulin-dependent protein kinase type II subunit alpha (Homo sapiens) (UniProt Q9UQM7); conditions: at 0.1 µM;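 also: reported values are averages (mean inhibition of CAMK2A)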
Calcium/calmodulin-dependent protein kinase type II subunit alpha (Homo sapiens), sequence (Q9UQM7 whole entry): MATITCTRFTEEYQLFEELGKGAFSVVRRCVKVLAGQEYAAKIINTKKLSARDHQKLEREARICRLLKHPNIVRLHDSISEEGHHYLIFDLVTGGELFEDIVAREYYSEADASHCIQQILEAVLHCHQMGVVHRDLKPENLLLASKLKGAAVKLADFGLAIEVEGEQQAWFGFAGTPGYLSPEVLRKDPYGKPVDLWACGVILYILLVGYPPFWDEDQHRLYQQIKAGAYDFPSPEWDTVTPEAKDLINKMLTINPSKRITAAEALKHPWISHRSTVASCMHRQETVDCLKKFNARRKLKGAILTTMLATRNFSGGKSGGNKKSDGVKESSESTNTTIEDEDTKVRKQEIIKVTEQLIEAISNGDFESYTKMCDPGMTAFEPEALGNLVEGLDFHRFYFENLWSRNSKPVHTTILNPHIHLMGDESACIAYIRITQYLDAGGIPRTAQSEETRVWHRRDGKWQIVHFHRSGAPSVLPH

5'-AMP-activated protein kinase catalytic subunit alpha-1 (Homo sapiens), sequence (Q13131 whole entry, looked up): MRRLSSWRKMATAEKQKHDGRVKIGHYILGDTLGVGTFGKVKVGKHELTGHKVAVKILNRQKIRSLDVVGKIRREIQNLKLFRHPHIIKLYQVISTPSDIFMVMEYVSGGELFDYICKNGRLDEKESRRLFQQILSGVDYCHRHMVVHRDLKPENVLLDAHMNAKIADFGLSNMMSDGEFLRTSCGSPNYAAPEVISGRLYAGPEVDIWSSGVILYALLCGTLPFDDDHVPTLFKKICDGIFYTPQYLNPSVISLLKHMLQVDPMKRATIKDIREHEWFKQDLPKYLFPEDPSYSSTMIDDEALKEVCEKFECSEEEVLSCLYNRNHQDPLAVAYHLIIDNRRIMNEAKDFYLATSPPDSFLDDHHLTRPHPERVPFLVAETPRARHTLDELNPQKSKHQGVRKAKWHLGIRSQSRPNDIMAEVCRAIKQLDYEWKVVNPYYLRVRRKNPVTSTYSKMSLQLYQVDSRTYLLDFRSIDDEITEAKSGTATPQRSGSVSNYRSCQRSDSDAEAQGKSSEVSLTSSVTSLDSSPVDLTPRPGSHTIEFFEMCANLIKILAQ
5'-AMP-activated protein kinase catalytic subunit alpha-2 (Homo sapiens), sequence (P54646 whole entry, looked up): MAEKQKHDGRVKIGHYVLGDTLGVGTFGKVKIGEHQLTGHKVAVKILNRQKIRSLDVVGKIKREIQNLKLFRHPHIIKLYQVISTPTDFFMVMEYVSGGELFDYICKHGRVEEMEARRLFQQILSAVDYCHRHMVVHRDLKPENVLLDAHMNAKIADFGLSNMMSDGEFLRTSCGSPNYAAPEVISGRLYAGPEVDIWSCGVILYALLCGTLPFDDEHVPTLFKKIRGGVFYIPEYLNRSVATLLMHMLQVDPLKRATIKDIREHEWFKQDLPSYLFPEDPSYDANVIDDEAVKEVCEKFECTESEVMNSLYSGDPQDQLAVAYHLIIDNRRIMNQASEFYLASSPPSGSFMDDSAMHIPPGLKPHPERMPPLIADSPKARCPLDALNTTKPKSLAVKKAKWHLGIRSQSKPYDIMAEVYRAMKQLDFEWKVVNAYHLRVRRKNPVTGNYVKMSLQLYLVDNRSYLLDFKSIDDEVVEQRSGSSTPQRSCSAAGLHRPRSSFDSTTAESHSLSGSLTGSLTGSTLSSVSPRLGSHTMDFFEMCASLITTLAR
Calcium/calmodulin-dependent protein kinase type 1D (Homo sapiens), sequence (Q8IU85 whole entry, looked up): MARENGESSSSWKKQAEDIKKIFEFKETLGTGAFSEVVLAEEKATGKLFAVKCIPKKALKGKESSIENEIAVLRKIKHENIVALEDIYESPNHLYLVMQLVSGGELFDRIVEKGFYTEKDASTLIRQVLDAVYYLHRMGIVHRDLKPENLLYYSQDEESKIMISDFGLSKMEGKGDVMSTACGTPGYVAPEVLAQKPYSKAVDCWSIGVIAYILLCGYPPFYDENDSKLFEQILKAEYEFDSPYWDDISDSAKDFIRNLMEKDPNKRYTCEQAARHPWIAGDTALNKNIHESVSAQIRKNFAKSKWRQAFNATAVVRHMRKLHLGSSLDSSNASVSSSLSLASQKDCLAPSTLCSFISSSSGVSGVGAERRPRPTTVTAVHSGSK
Ribosomal protein S6 kinase alpha-6 (Homo sapiens), sequence (Q9UK32 whole entry): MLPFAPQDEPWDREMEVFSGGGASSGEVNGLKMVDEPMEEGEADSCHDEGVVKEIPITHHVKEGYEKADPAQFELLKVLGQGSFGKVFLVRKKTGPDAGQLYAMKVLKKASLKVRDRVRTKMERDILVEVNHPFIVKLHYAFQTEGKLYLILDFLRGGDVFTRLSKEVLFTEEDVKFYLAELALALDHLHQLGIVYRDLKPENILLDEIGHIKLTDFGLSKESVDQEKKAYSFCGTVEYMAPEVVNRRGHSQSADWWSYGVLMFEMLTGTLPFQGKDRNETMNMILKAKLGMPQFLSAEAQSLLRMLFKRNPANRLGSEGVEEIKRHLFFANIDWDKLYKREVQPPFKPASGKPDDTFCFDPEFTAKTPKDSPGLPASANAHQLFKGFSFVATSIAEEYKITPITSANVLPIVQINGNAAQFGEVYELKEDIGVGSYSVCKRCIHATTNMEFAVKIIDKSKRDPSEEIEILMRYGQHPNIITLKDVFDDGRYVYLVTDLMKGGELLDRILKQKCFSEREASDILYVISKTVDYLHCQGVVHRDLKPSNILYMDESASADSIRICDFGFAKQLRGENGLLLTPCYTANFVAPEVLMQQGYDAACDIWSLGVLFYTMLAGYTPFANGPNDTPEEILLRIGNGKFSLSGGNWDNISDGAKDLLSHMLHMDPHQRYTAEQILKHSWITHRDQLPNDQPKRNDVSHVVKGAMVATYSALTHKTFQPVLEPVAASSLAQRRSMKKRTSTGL

| SMILES | inhibition [1] [%] | inhibition [2] [%] | inhibition [3] [%] | inhibition [4] [%] | inhibition [5] [%] | inhibition [6] [%] | inhibition [7] [%] | inhibition [8] [%] | inhibition [9] [%] | inhibition [10] [%] | inhibition [11] [%] | inhibition [12] [%] | inhibition [13] [%] | inhibition [14] [%] | inhibition [15] [%] | inhibition [16] [%] | inhibition [17] [%] | inhibition [18] [%] | inhibition [19] [%] | inhibition [20] [%] |
| --- | --- | --- | --- | --- | --- | --- | --- | --- | --- | --- | --- | --- | --- | --- | --- | --- | --- | --- | --- | --- |
| CC(C)=Cc1cccc2c1/C(=N/Nc1ccc(S(N)(=O)=O)cc1)C(=O)N2 | 13.6 | 0.34 | 5.74 | -2.99 | 3.04 | 0.02 | 0.72 | 13.9 | 56.6 | 3.74 | 40.2 | 80.3 | 87.3 | 7.32 | 45 | 14.6 | 58.2 | 0.31 | 1.3 | 2.92 |
| Nc1nc(-c2ccc3c(c2)C(=Cc2cc(Br)c(O)c(Br)c2)C(=O)N3)cs1 | 2.87 | 0.99 | 0.56 | 0.38 | 2.1 | -0.67 | -0.04 | -0.3 | 6.79 | 3.28 | 1.63 | 3.02 | 5.77 | 1.06 | 6.62 | 0.58 | 8.7 | 0.31 | 9 | -5.57 |
| CCn1c(-c2nonc2N)nc2c(C#CC(C)(C)O)nc(CN3CCCC3)cc21 | 0.64 | -0.45 | 0.58 | 0.87 | -0.61 | 0.78 | 0.63 | 2.98 | 3.34 | 2.04 | 6.62 | -8.68 | 2.69 | 0.47 | 2.17 | 1.38 | 3.23 | 1.23 | 2.08 | -0.97 |
| COc1ccc(COc2ccc(Cc3cnc(N)nc3N)cc2OC)cc1 | -0.61 | 5.08 | 1.31 | 4.24 | 3 | 2.57 | 1.28 | -0.17 | -0.28 | 2.65 | 2.37 | 3.64 | 3.71 | 4.29 | 3.19 | 2.82 | 2.49 | 3.83 | 5.51 | 3.64 |
| CCn1c(-c2nonc2N)nc2c(C#CC(C)(C)O)nc(OC[C@@H](N)c3ccccc3)cc21 | 17.5 | 0.38 | 3.01 | 2.41 | 10.3 | 43.1 | 60.4 | 26.6 | 66.9 | 4.59 | 21.1 | 28 | 94.5 | 0.41 | 4.9 | 0.42 | 5 | 0.26 | 2.9 | -2.45 |
| COC(=O)Nc1nc2cc(Oc3cccc(NC(=O)Nc4cc(C(F)(F)F)ccc4F)c3)ccc2[nH]1 | 1.04 | 0.32 | 0.41 | -2.66 | -3.24 | -0.34 | -0.49 | 1.64 | 0.51 | 0.44 | 3.68 | 0.14 | -3.14 | 1.74 | 1.87 | 1.38 | 2.1 | 0.54 | 4.96 | 0.56 |
| Fc1cccc(COc2ccc(Nc3ncnc4cc(-c5ccc[nH]5)sc34)cc2Cl)c1 | 2.27 | 1.92 | 3.96 | -0.18 | 5.58 | 0.1 | 4.46 | 1.8 | 0.98 | 3.81 | 3.27 | 2.43 | 6.42 | 0.67 | 1.16 | 0.79 | 4.01 | 1.56 | 1.16 | 0.3 |

Reference: ChEMBL document CHEMBL1961873, “Compounds: GSK PKIS; Assays: Nanosyn kinase panel” (2012)
